Screening results deposited in PubChem by National Center for Advancing Translational Sciences (NCATS).
Cruzain Triton – qHTS Assay for Promiscuous and Specific Inhibitors of Cruzain (with detergent). purified cruzain, Z-FR-AMC fluorescence, 0.01% Triton. Potency, µM, inactives show max response, negative = inhibition, hits mostly inhibitors. actives 0.43% (n = 200,000);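 also: plate controls were neutral wells for no effect and buffer without enzyme for full effect; nearly all actives have a fitted effect of over 40% in size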
Target sequence (P25779 123-467 limits assumed): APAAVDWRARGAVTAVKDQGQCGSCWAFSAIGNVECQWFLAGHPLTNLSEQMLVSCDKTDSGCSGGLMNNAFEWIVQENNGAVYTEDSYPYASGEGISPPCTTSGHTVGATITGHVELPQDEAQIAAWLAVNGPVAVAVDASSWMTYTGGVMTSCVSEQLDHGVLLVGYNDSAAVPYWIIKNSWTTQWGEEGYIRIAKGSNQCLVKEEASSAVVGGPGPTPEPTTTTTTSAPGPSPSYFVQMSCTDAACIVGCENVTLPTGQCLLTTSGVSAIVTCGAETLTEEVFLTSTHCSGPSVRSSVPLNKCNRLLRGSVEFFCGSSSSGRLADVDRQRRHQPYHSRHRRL
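Purified cruzain (1.5 nM final) was preincubated with compounds for 15 min at room temperature in 100 mM sodium acetate pH 5.5, 5 mM DTT, 0.01% Triton X-100. Reaction started with 2 uM Z-FR-AMC; AMC fluorescence change over 60 s gave activity.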
Cruzain noTriton – qHTS Assay for Promiscuous and Specific Inhibitors of Cruzain (without detergent) | purified cruzain, Z-FR-AMC fluorescence, no detergent | actives 2.3% (n = 200,000) | Potency, µM, for the others: max response, negative = inhibition, most hits filed as inhibitors | Cruzipain (Trypanosoma cruzi), P25779;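 also: plate controls were enzyme without inhibitor for no effect and buffer without enzyme for full effect; nearly all actives have a fitted effect of over 40% in size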
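Detergent-free condition (0.00005% Triton X-100) in acetate buffer pH 5.5 with DTT. 1.5 nM enzyme and compound were pre-mixed 15 min, then 2 uM Z-FR-AMC substrate added; reaction progress from fluorescence change between first and third reads (60 s).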
* = called active by the depositor. Most compounds without a hit are left out; they make up all but 2.5% or so of the library. Calls follow the shape of the dose curve; as a rule, active = well fitted curve in the direction sought with a large enough effect; inconclusive = small, poorly fitted or top-dose-only effect, or another doubt; inactive = no such curve, though single readings can be large; an effect the other way counts as inactive or inconclusive. Potency is read from the fitted curve at half-maximal effect.

Results for CC1CCc2c(sc(NC(=O)c3ccc(-c4ccccc4[N+](=O)[O-])o3)c2C#N)C1 (configuration not stated) ?
Cruzain Triton: 4%; Cruzain noTriton: 10µM*

How did CCOC(=O)c1c(C)[nH]c(C)c1S(=O)(=O)N1CCC(C(=O)Nc2ccc(C)cn2)CC1 do in these assays?
Cruzain Triton: 0%; Cruzain noTriton: -10%

How did CCOc1ccccc1Nc1nnc(SC(C)C(=O)Nc2nc(-c3ccccc3)cs2)s1 (configuration not stated) do in these assays?
Cruzain Triton: -5%; Cruzain noTriton: 7.9µM*

How did COc1ccc(NC(=O)c2c(-c3ccccc3)c(-c3ccccc3)nn(C)c2=O)c(OC)c1 do in these assays?
Cruzain Triton: -2%; Cruzain noTriton: 17%

How did COc1ccc([N+](=O)[O-])cc1NC(=O)CSc1nncn1-c1ccccc1 do in these assays?
Cruzain Triton: -5%; Cruzain noTriton: -12%

What do the screens show for `O=C(N/N=C/c1cccc([N+](=O)[O-])c1)c1cccs1`?
Cruzain Triton: -5%; Cruzain noTriton: -3%

Results for Cc1ccc(C2N3CC4(C)CN2CC(c2ccccc2)(C3)C4=O)cc1 (configuration not stated) ?
Cruzain Triton: -1%; Cruzain noTriton: 12%

How did NC(N)=N/N=C/c1ccccc1 do in these assays?
Cruzain Triton: -4%; Cruzain noTriton: -6%

Results for COc1ccc(CNC(=O)CN2C(=O)CSc3ccc(S(=O)(=O)N(C)C)cc32)cc1 ?
Cruzain Triton: 1%; Cruzain noTriton: -21%

Results for CCOc1ccc(-c2cc(C(=O)Nc3ccc4c(c3)OCCO4)c3ccccc3n2)cc1 ?
Cruzain Triton: -5%; Cruzain noTriton: inconclusive

What do the screens show for `Cc1ccc(N2C(=O)C(Cl)=C(N3CCOCC3)C2=O)cc1Cl`?
Cruzain Triton: 7.1µM*; Cruzain noTriton: 7.9µM*

Results for CCOC(=O)C1(C)C=C(Nc2ccc(O)cc2)C(=O)N1c1ccc(O)cc1 (configuration not stated) ?
Cruzain Triton: -7%; Cruzain noTriton: -9%

Results for Cc1ccc(C(=O)Nc2ccc(Br)cc2)cc1S(=O)(=O)NCc1ccccc1 ?
Cruzain Triton: -7%; Cruzain noTriton: 7%

Results for Cc1cc(C)n(CCc2nc3c4ccccc4nc(N4CCN(c5ccccc5F)CC4)n3n2)n1 ?
Cruzain Triton: 1%; Cruzain noTriton: -4%

What do the screens show for `COc1ccc(CN2C(=O)Cc3c2nc(N)c2c(N)nc(N4CCCCC4)c(C#N)c32)cc1`?
Cruzain Triton: -9%; Cruzain noTriton: 6.3µM*

Results for CCC(=O)Nc1ccc(-c2csc(NNC(C)=O)n2)cc1 ?
Cruzain Triton: -4%; Cruzain noTriton: -9%

What do the screens show for `CCCNC(=O)c1cnc2sc(N3CCCCCC3)nn2c1=O`?
Cruzain Triton: -8%; Cruzain noTriton: -4%

Results for O=C(COC(=O)CNC(=O)c1sc2ccccc2c1Cl)Nc1c(Cl)cc(Cl)cc1Cl ?
Cruzain Triton: 25µM*; Cruzain noTriton: inconclusive

Results for CCOc1ccc(-c2cn3c(n2)sc2cc(C(=O)NCCCN4CCCCC4)ccc23)cc1 ?
Cruzain Triton: -2%; Cruzain noTriton: 4µM*

How did Cc1ccc(N2C(=O)CS(=O)(=O)C23C(=O)N(C)c2ccccc23)cc1F (configuration not stated) do in these assays?
Cruzain Triton: -2%; Cruzain noTriton: -25%

Results for COc1cc(C2C(C#N)=C(N)Oc3c2ccc2ccccc32)ccc1OCC(=O)Nc1ccccc1C (configuration not stated) ?
Cruzain Triton: 1%; Cruzain noTriton: 13µM*

What do the screens show for `O=C(COC(=O)C1CC(=O)N(c2nc(-c3ccccc3)cs2)C1)c1ccccc1` (configuration not stated)?
Cruzain Triton: -5%; Cruzain noTriton: 25µM*

What do the screens show for `O=C(NC(NC(=S)Nc1ccccc1)C(Cl)(Cl)Cl)c1cccc(Cl)c1` (configuration not stated)?
Cruzain Triton: inconclusive; Cruzain noTriton: -9%

What do the screens show for `Cc1cc(C)nc(NC(=NCCc2c[nH]c3ccccc23)NC(=O)c2ccco2)n1`?
Cruzain Triton: -3%; Cruzain noTriton: inconclusive

What do the screens show for `CCCC(=O)NC(C)c1nc2ccccc2n1Cc1ccccc1` (configuration not stated)?
Cruzain Triton: -1%; Cruzain noTriton: 2%

How did CC1CC(C)CN(C(=O)COC(=O)CCc2nc3ccccc3c(=O)[nH]2)C1 (configuration not stated) do in these assays?
Cruzain Triton: 0%; Cruzain noTriton: 0%

How did CC1(C)CC(=O)c2cc(NC(=O)c3ccccc3)c(=O)oc2C1 do in these assays?
Cruzain Triton: -3%; Cruzain noTriton: -10%

What do the screens show for `CCCCOC(=O)Nc1nnc(-c2ccccc2OC)s1`?
Cruzain Triton: 2%; Cruzain noTriton: 16µM*

What do the screens show for `CCCCN(C)CCNC(=O)c1cc(=O)[nH]c2ccc(S(=O)(=O)N3CCCCCC3)cc12`?
Cruzain Triton: 0%; Cruzain noTriton: 0%

What do the screens show for `Cc1ccc2oc3c(c(=O)c2c1)C(c1ccc(F)cc1)N(c1nc(C)c(C)s1)C3=O` (configuration not stated)?
Cruzain Triton: -1%; Cruzain noTriton: -5%

Results for Cc1noc(C)c1-c1nc(NCc2ccccc2)c2ccccc2n1 ?
Cruzain Triton: -3%; Cruzain noTriton: -5%

How did CCOC(=O)c1cc(-c2ccccc2)sc1NC(=O)CCN1C(=O)c2ccccc2C1=O do in these assays?
Cruzain Triton: -16%; Cruzain noTriton: inconclusive

How did O=C1C(=Cc2ccco2)C(=O)c2ccccc21 do in these assays?
Cruzain Triton: -4%; Cruzain noTriton: -5%

What do the screens show for `Cc1cccc(C)c1Nc1nc2ccccc2nc1NS(=O)(=O)c1ccccc1`?
Cruzain Triton: -10%; Cruzain noTriton: -3%

What do the screens show for `N#Cc1c(NC(=O)Cn2nc(C(F)(F)F)c3c2CCCC3)sc2c1CCC2`?
Cruzain Triton: 8%; Cruzain noTriton: 7.9µM*

What do the screens show for `Cc1ccc(CCNC(=O)CCSCc2ccc(Cl)cc2)cc1`?
Cruzain Triton: 1%; Cruzain noTriton: 0%

How did Cc1ccccc1C(=O)N1CCc2cc(-c3nc(NC(=O)Cc4ccc5c(c4)OCO5)sc3C)ccc21 do in these assays?
Cruzain Triton: -14%; Cruzain noTriton: 3.2µM*

Results for CC(=O)c1cccc(NC(=O)c2nc3ccccc3nc2N2CCCCC2)c1 ?
Cruzain Triton: -4%; Cruzain noTriton: 14%

Results for CCc1ccc(C(=O)COC(=O)CNC(=O)CNC(=O)Cc2ccccc2)cc1 ?
Cruzain Triton: 3%; Cruzain noTriton: -12%

Results for COc1ccc(NC(=O)c2c(F)cccc2F)cc1S(=O)(=O)Nc1ccc(Br)cc1 ?
Cruzain Triton: -3%; Cruzain noTriton: 16µM*

How did CCc1ccc(-c2nn(CC(=O)Nc3ccccc3)c3c2cnc2ccc(F)cc23)cc1 do in these assays?
Cruzain Triton: 0%; Cruzain noTriton: -22%

What do the screens show for `CN(C)C=NC(=O)c1cc2c(n(-c3ccccc3)c1=O)CC(C)(C)CC2=O`?
Cruzain Triton: -7%; Cruzain noTriton: -4%

What do the screens show for `O=C1c2cccc3cccc(c23)C(=O)N1c1ccc2ncccc2c1`?
Cruzain Triton: 18µM*; Cruzain noTriton: inconclusive

Results for Cc1ccc(C)c(N2CCN(C(=O)Cn3cnc4nc5c(cc4c3=O)CCCC5)CC2)c1 ?
Cruzain Triton: -1%; Cruzain noTriton: -9%

What do the screens show for `COc1ccccc1NC(=O)CSc1ncc2c(n1)-c1ccccc1N(Cc1ccccc1C)S2(=O)=O`?
Cruzain Triton: 0%; Cruzain noTriton: 7.9µM*
